Drawing on PubChem BioAssay (NCI), this text covers growth inhibition for 20 compounds.

The nature of test [1]: NCI Yeast Anticancer Drug Screen. Data for the rad50 strain (AID 155).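 Note: 0% = growth of vehicle-only cultures of the same strain.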 To be noted: S. cerevisiae rad50 strain growth inhibition; at 50.0 µM; stronger effect = higher value. In short, it runs like this:
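Readout: growth inhibition relative to vehicle-treated cultures. Compound exposure was carried out in a genetically defined yeast strain deficient in DNA damage repair.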

A short description of test [2]: NCI Yeast Anticancer Drug Screen. Data for the mec2-1 strain (AID 157). The settings on record: S. cerevisiae mec2-1 strain, at 50.0 µM, stronger effect = higher value. In short, it runs like this: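 Growth inhibition is read against vehicle-treated controls after compound exposure of the mec2-1 yeast strain, which is defective in DNA damage repair or cell cycle control.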

Test [3] is described as follows: NCI Yeast Anticancer Drug Screen. Data for the sgs1 mgt1 strain (AID 161).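 Note: 0% = growth of cultures given vehicle only.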 To be noted: S. cerevisiae sgs1 mgt1 strain, at 50.0 µM, stronger effect = higher value. In short, it runs like this: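 Growth of a repair-deficient yeast mutant was monitored after compound treatment and expressed as inhibition relative to vehicle-treated cultures.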
Test [4] is described as follows: NCI Yeast Anticancer Drug Screen. Data for the cln2 rad14 strain (AID 165).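 Note: 0% = growth equal to vehicle treated cultures.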 The settings on record: S. cerevisiae cln2 rad14 strain, at 50.0 µM, stronger effect = higher value. In short, it runs like this: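 Growth inhibition, relative to vehicle-treated controls, is the read-out. The test organism is a yeast strain with defined genetic alterations, cln2 rad14.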
Test [5] can be described thus: NCI Yeast Anticancer Drug Screen. Data for the bub3 strain (AID 167). The settings on record: S. cerevisiae bub3 mutant strain, at 50.0 µM, stronger effect = higher value. In short, it runs like this: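 Readout: yeast growth inhibition, expressed relative to vehicle-only wells. The test organism is a mutant strain from a panel with lesions in DNA repair or checkpoint genes.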

Test [6] is described as follows: NCI Yeast Anticancer Drug Screen. Data for the mlh1 rad18 strain (AID 175). The settings on record: S. cerevisiae mlh1 rad18 strain growth inhibition; at 50.0 µM; stronger effect = higher value. In short, it runs like this: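 Cells of a genetically altered yeast strain, deficient in DNA damage repair, were treated with compound. Their growth was then compared with that of vehicle-treated cultures to give inhibition.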

The structures appear in SMILES notation. The panel holds about 79,000 compounds, 15% with a hit somewhere; the sample as a whole holds those more often. A number with no mark means an inactive call. The source made the active and inactive calls. Cut-off read from the data, not from the text of the source: active = growth inhibition above about 70%; inactive = the rest.

Consider `Clc1ccc(NC2=NCCN=C(Nc3ccc(Cl)cc3)SS2)cc1`, for which the growth inhibition in test [1] was 23.7%; in test [2], 14.2%; in test [3] it was 39.8%; in test [4] it was 17.4%; in test [5], 37.5%; in test [6], 20.7%.

For the compound `O=NC(C[N+](=O)[O-])c1ccccc1` (stereo not given), the growth inhibition was 4.6% in test [1]; -21.9% in test [2]; 2.7% in test [3]; -40.7% in test [4]; 6.55% in test [5]; -24.4% in test [6].

Take `CCC1C(C#N)(C#N)C1(C#N)C#N`: the growth inhibition was -4.7% in test [1]; 21.8% in test [2]; 7.45% in test [3]; 0.35% in test [4]; 1.45% in test [5]; 12.2% in test [6].

`CCCCCC(=O)NC(=O)Nc1ccccc1OC`: the growth inhibition is -13.6% in test [1]; -1.05% in test [2]; -4.35% in test [3]; -24.1% in test [4]; 0.65% in test [5]; -1.55% in test [6].

As to `COc1ccc(NC(=O)CCCC(=O)CC(=O)c2ccc(Cl)cc2)c(OC)c1`, the growth inhibition in test [1] is 32.6%; in test [2], 13.2%; in test [3], -0.95%; in test [4] it was -20%; in test [5] it was -1.95%; in test [6], 18.1%.

As to `O=C1CC2C=CC(O)C(C1)C2` (stereo not given), the growth inhibition in test [1] is -20.3%; in test [2], 1.65%; in test [3] it was -30.6%; in test [4], 21.1%; in test [5], -58.2%; in test [6], -109%.

With `CC1(C)OC2C(=O)C3COC(O3)C2O1` (stereo not given), the growth inhibition in test [1] is -10.7%; in test [2], -0.25%; in test [3], -25.1%; in test [4] it was -36%; in test [5] it was 0%; in test [6], 5.8%.

In the case of `CC(C)(C)[Si](C)(C)OCCC1CC2(S(=O)(=O)C3=CC=C=C=C3)ON1CC2S(=O)(=O)c1ccccc1` (stereo not given), the growth inhibition in test [1] is 6.8%; in test [2], -6.2%; in test [3] it was -1.45%; in test [4] it was -23.9%; in test [5], -20.4%; in test [6], 17.1%.

On to `CC(=O)NC(CCCN)C(=O)NCc1ccccc1` (stereo not given), for which the growth inhibition is 3.45% in test [1]; -19.2% in test [2]; -20.3% in test [3]; 17.5% in test [4]; -3.45% in test [5]; -22.6% in test [6].

With `C[C@H](CCc1nc(C#N)c(N)o1)[C@H]1CC[C@H]2[C@@H]3CCC4C[C@@H](O)CC[C@]4(C)[C@H]3C[C@@H](O)[C@]12C` (stereo not given in full), the growth inhibition is 87% (active) in test [1]; 91.6% (active) in test [2]; 86% (active) in test [3]; 87.7% (active) in test [4]; 84% (active) in test [5]; 46% in test [6].

Take `CCC(CCCN)Nc1cc(OC)cc2c(C)ccnc12` (stereo not given): the growth inhibition in test [1] was -53.9%; in test [2], -3.1%; in test [3] it was 1.75%; in test [4], -4.5%; in test [5], 21.2%; in test [6], -21.2%.

Consider `CC(C)CCC(=S)N1CCN(c2ccccc2)CC1`, for which the growth inhibition in test [1] is -0.4%; in test [2], 7.25%; in test [3], 2.2%; in test [4] it was -45.1%; in test [5], 2.05%; in test [6], -17.4%.

For `C#CCOC(=O)c1ccc(OC(C)=O)cc1`, the growth inhibition in test [1] is -3.45%; in test [2], 1.45%; in test [3], 10.1%; in test [4], 3.45%; in test [5] it was 14.2%; in test [6] it was -1.65%.

Regarding `CC1(C)C[C@H](OC2CCCCO2)[C@H]2O[C@@]2(C)C1` (stereo not given in full), the growth inhibition in test [1] is 10.8%; in test [2], 4.3%; in test [3] it was -29.8%; in test [4] it was 1.1%; in test [5], 18.4%; in test [6], 3.95%.

For `COc1cc(C(c2ccc3c(c2)OCO3)C2SCCCS2)cc(OC)c1OC` (stereo not given), the growth inhibition was 25.2% in test [1]; 13.7% in test [2]; 21% in test [3]; 6.6% in test [4]; -12% in test [5]; 37.9% in test [6].

For the compound `CCCCNC(=O)Oc1cccc2ccccc12`, the growth inhibition was 4.3% in test [1]; -6.8% in test [2]; 7.7% in test [3]; -4.35% in test [4]; 29.8% in test [5]; -6.4% in test [6].

As to `N=C(N)SCc1cccc(-c2nc3ccccc3c(=O)o2)c1`, the growth inhibition in test [1] was 22.2%; in test [2], 17.4%; in test [3] it was 7.9%; in test [4], 5.95%; in test [5] it was 20.8%; in test [6] it was 16.9%.

For `Cn1c(CBr)nc2c1C(=O)c1nc[nH]c(=O)c1C2=O`, the growth inhibition in test [1] was 32%; in test [2], 0.55%; in test [3] it was 37.6%; in test [4] it was 11.8%; in test [5], 3.4%; in test [6] it was 31.6%.

With `COC1OCC(NC(=O)CNC(=O)CCCCCCCCCCCCC(C)C)C(O)C1O` (stereo not given), the growth inhibition in test [1] was 16.2%; in test [2], 5.55%; in test [3], 8.75%; in test [4], 32.5%; in test [5] it was -8.1%; in test [6], 18.6%.

For the compound `Cc1cc2nc3[nH]c(=O)c4c(n3c2cc1C)CCC4`, the growth inhibition in test [1] was 0%; in test [2], -6.8%; in test [3] it was 0.2%; in test [4] it was -8.95%; in test [5], 8.45%; in test [6], -15.2%.
